Measurements taken from PubChem BioAssay (NCATS).
Results filed as inconclusive are left out. Entries that show only a call come without a potency. Some compounds were tested as several samples or in several runs, with calls that do not always agree. The source made the active and inactive calls. Unless noted, calls follow the shape of the dose curve; as a rule, active = well fitted curve in the direction sought with a large enough effect; inconclusive = small, poorly fitted or top-dose-only effect, or another doubt; inactive = no such curve, though single readings can be large; an effect the other way counts as inactive or inconclusive.

Experiments:
[1] = qHTS for Inhibitors of Plasmodium falciparum (DD2) proliferation (AID 504314); also: potency is read from the fitted curve at half-maximal effect;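 as to activity, negative = inhibition: parasite DNA measured by SYBR Green fluorescence after red cell lysis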
Method in brief: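 Parasite proliferation measured as SYBR Green signal from Plasmodium DNA, mature erythrocytes lacking DNA. 72 h incubation, 37C; activity scaled between vehicle and 0.29 uM artemisinin, with correction from vehicle-only plates.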

[2] = qHTS for Inhibitors of Plasmodium falciparum (GB4) proliferation (AID 504315); also: nearly all actives have a fitted effect of over 50% in size; also: potency is read from the fitted curve at half-maximal effect
Method in brief: (§1)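 Parasite growth measured as SYBR Green DNA fluorescence (ex 485, em 535 nm) after overnight lysis following 72 h culture at 37 °C, 0.3% parasitemia, 2.5% hematocrit. Values normalized against DMSO and 0.29 uM artemisinin controls, with plate-stack correction.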

[3] = qHTS for Inhibitors of Plasmodium falciparum (7G8) proliferation (AID 504316); also: nearly all actives have a fitted effect of over 65% in size; also: potency is read from the fitted curve at half-maximal effect
Method in brief: as §1

[4] = qHTS for Inhibitors of Plasmodium falciparum (HB3) proliferation (AID 504318); also: nearly all actives have a fitted effect of over 60% in size; also: potency is read from the fitted curve at half-maximal effect
Method in brief: as §1

[5] = qHTS for Inhibitors of Plasmodium falciparum (CP250) proliferation (AID 504320)
Method in brief: as §1

[6] = target: Atrial natriuretic peptide receptor 1 (Homo sapiens) (UniProt P16066); experiment: Natriuretic polypeptide receptor (hNpr1) antagonism - Pilot CMLD screen (AID 1347052; calls by dose curve;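 also: cGMP level read as GloSensor luciferase luminescence after agonist stimulation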; also: potency is read from the fitted curve at half-maximal effect)
Atrial natriuretic peptide receptor 1 (Homo sapiens), sequence (P16066 whole entry, looked up): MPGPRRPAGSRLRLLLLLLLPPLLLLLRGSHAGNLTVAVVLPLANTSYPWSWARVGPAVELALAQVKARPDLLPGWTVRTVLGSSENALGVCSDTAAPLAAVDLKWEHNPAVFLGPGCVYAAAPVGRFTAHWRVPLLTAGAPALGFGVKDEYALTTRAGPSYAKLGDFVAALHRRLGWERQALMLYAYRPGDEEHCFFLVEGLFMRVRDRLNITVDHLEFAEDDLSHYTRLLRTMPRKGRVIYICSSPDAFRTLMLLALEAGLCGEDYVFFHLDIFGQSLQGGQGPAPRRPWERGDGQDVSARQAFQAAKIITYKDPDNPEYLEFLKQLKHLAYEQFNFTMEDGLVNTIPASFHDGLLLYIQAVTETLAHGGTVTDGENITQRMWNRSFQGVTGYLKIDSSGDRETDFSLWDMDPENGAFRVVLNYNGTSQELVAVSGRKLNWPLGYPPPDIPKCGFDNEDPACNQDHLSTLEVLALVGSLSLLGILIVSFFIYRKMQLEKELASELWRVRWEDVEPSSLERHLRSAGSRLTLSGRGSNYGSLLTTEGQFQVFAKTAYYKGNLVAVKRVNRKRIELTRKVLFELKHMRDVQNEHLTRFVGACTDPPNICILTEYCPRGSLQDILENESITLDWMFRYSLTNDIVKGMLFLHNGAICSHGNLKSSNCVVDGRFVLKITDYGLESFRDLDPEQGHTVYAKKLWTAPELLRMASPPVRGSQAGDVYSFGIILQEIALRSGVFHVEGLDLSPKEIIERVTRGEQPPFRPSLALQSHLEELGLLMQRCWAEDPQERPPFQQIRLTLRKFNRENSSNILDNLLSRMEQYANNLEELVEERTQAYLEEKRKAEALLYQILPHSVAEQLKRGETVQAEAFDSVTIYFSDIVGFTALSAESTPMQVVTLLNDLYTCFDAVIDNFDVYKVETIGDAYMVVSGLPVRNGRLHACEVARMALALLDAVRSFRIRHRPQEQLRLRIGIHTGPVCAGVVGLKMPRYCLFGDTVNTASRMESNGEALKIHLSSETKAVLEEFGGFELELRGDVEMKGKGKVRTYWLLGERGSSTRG

Row | SMILES | Potency [1] | Potency [2] | Potency [3] | Potency [4] | Potency [5] | Potency [6] | activity, negative = inhibition [1]
1 | CC1(OC(=O)C2CCCC2)C(=O)C=C2C=C(C3CC3)OC=C2C1=O (configuration not stated) | inactive | inactive | inactive | inactive | inactive | inactive | –
2 | COC(=O)CC1=CO[C@@H](O)[C@@H]2C(CO)=CC[C@@H]12 | inactive | inactive | inactive | inactive | inactive | inactive | –
3 | C=CC1=C2C=C(C3CC3)N(Cc3ccc4c(c3)OCO4)C=C2C(=O)C(C)(OC(=O)c2ccco2)C1=O (configuration not stated) | – | inactive | inactive | inactive | inactive | inactive | 4.05% [at 1.12 µM] (inactive)
4 | C#CCNC(=O)[C@H]1C=C(OC)C(=O)C[C@H]2c3ccccc3C[C@]12C | inactive | inactive | inactive | inactive | inactive | inactive | –
5 | CC(C)CON=C1C[C@@H](O)[C@@H](O)[C@@H]2[C@H]3C(=O)N(C4CCCCC4)C(=O)[C@@H]3CC[C@@H]12 | inactive | inactive | inactive | inactive | inactive | inactive | –
6 | C[C@@H]1C(c2ccccc2)=Cc2[nH]c(=O)[nH]c2C[C@@H]1C(=O)N1CCCC1 | inactive | inactive | inactive | inactive | inactive | inactive | –
7 | COC(=O)c1ccc(CN2C(=O)C3(CC(C)=C[C@@H](C)O3)c3c(Br)cccc32)cc1 (some centres not stated) | inactive | inactive | inactive | inactive | inactive | inactive | –
8 | CCC(=O)OC1(C)C(=O)C=C2C=C(CCCC(=O)OC)OC=C2C1=O (configuration not stated) | inactive | inactive | inactive | inactive | inactive | inactive | –
9 | c1ccc(-c2nc(-c3ccccc3)c(Nc3ccc4ccccc4c3)o2)cc1 | inactive | inactive | inactive | inactive | inactive | inactive | –
10 | COC(=O)CCCC1=CC2=CC(=O)C(C)(OC(=O)c3cccs3)C(=O)C2=CN1CCCOC(C)C (configuration not stated) | inactive | inactive | inactive | inactive | inactive | inactive | –
11 | CC(=O)C1=C(C)N(Cc2ccccc2)C(=O)NC1c1ccco1 (configuration not stated) | inactive | inactive | inactive | inactive | inactive | inactive | –
12 | COC(=O)N[C@@H](c1ccco1)[C@]1(C(=O)OC)CCCC1=O | inactive | inactive | inactive | inactive | inactive | inactive | –
13 | C=CCN1c2ccccc2[C@]23C[C@@H](C(=O)OC)N(C(=O)c4cccs4)C2=NC(C(=O)OC)=C(C(=O)OC)[C@H]13 | inactive | inactive | inactive | inactive | inactive | inactive | –
14 | Cc1ccc([S+](=O)([O-])N[C@@H]2COC(=O)CC=C[C@H](C)COC(=O)N[C@@H](C)C(=O)CC=C[C@H]2C)cc1 | inactive | inactive | inactive | inactive | inactive | inactive | –
15 | CCOC(=O)C1=CN(CCNC(=O)OC(C)(C)C)C(=O)NC1c1ccccc1 (configuration not stated) | inactive | inactive | inactive | inactive | inactive | inactive | –
16 | Cc1ccc([S+](=O)([O-])N(c2ccccc2)[S+](=O)([O-])C(F)(F)F)cc1 | inactive | inactive | inactive | inactive | inactive | inactive | –
17 | COc1ccc(-c2nc(-c3ccccc3)oc2Nc2ccc3ccccc3c2)cc1 | inactive | inactive | inactive | inactive | inactive | inactive | –
18 | CCOC(=O)CN1C(=O)NC(c2cccc(F)c2)C(C(=O)OC)=C1C (configuration not stated) | inactive | inactive | inactive | inactive | inactive | inactive | –
19 | CCCC[C@H]1CN2[C@H](c3ccc(Br)cc3)[C@H](C)CC[C@H]2C(=O)O1 | inactive | inactive | inactive | inactive | inactive | inactive | –
20 | COC(=O)C1=C(C)N(CCC(C)O)C(=O)N(C(C)=O)C1c1ccccc1 (configuration not stated) | inactive | inactive | inactive | inactive | inactive | inactive | –
21 | C=C(C)C(=O)OC[C@@H]1CN2[C@H](c3ccc(Br)cc3)[C@H](C)CC[C@H]2C(=O)O1 | inactive | inactive | inactive | inactive | inactive | inactive | –
22 | CCOC(=O)NN=C1C[C@@H](O)[C@@H](O)[C@@H]2[C@H]3C(=O)N(c4ccc(F)cc4F)C(=O)[C@@H]3CC[C@H]12 | inactive | inactive | inactive | inactive | inactive | inactive | –
23 | CC(C)[C@@H](OCc1ccccc1)[C@H](C)C=NO[C@H](C)c1cn([C@@H]2COC[C@@H]2O)nn1 | inactive | inactive | inactive | inactive | inactive | inactive | –
24 | Cc1cc2c(c(=O)o1)[C@H]1O[C@](c3ccsc3)(Cc3ccccc31)O2 | inactive | inactive | inactive | inactive | inactive | inactive | –
25 | CN1c2ccccc2[C@@]2(O)C(=O)[C@@]1(C)[C@@H]1CCC=C[C@H]12 | inactive | inactive | inactive | inactive | inactive | inactive | –
26 | CCN1C(=NCC(C)C)N[C@H](c2ccccc2)[C@H](C(=O)OC)[C@H]1C | inactive | inactive | inactive | inactive | inactive | inactive | –

Row | SMILES | Potency [1] | Potency [2] | Potency [3] | Potency [4] | Potency [5] | Potency [6] | activity, negative = inhibition [1]
27 | COC(=O)CCC(=O)OC1(C)C(=O)C=C2C=C3CCCN3C=C2C1=O (configuration not stated) | inactive | inactive | inactive | inactive | inactive | inactive | –
28 | CCN1C(=O)[C@@H]2[C@H]3[C@H](O)[C@H](O)CC(=NOC[C@@H](O)COCc4ccco4)[C@@H]3CC[C@H]2C1=O | inactive | inactive | inactive | inactive | inactive | inactive | –
29 | CC(C)[C@@H](OCc1ccccc1)[C@H](C)C=NO[C@H](C)c1cn([C@H](CO)Cc2ccccc2)nn1 | inactive | inactive | inactive | inactive | inactive | inactive | –
30 | CCN1C(=NCCOC)N[C@@H](c2ccccc2)[C@H](C(=O)OC)[C@H]1C | inactive | inactive | inactive | inactive | inactive | inactive | –
31 | COC(=O)CC=C[C@@H](C)[C@H](OC)c1cc(OC)ccc1Br | inactive | inactive | inactive | inactive | inactive | inactive | –
32 | CCN1C(=NCCc2cccnc2)NC(c2ccccc2)C(C(=O)OC)=C1C (configuration not stated) | inactive | inactive | inactive | inactive | inactive | inactive | –
33 | CC1(OC(=O)C2CCCC2)C(=O)C=C2C=C(c3ccsc3)N(c3cccc(C#N)c3)C=C2C1=O (configuration not stated) | inactive | inactive | inactive | inactive | inactive | 2660 nM (active) | –
34 | C[C@H]1CC[C@H]2C(=O)O[C@H](CO)CN2[C@H]1c1ccc(Br)cc1 | inactive | inactive | inactive | inactive | inactive | inactive | –
35 | CC(=O)OC[C@H]1O[C@H](CC=NOC[C@@H](O)[C@H]2O[C@@H]3OC(C)(C)O[C@H]3[C@@H]2O)C=C[C@H]1OC(C)=O | inactive | inactive | inactive | inactive | inactive | inactive | –
36 | Cc1noc(C)c1S(=O)(=O)N1CCc2nc(COc3ccccc3)c3c(c2C1)CO[C@@H](C)C3 | inactive | inactive | inactive | inactive | inactive | inactive | –
37 | C[C@H]1Cc2c(-c3ccccc3)nc3c(c2CO1)CN(C(=O)NCc1ccco1)CC3 | – | inactive | inactive | inactive | inactive | inactive | 0.465% [at 1.12 µM] (inactive)
38 | COc1ccc([C@]23Cc4cc(C#N)ccc4[C@H](O2)c2c(c4ccc(OC)cc4oc2=O)O3)cc1 | inactive | inactive | 1.69 µM (active) and inactive | inactive | inactive | inactive | –
39 | COc1ccc2c(c1)CO[C@H]([C@H](O)COC(C)=O)[C@H]2C=Cc1ccccc1 | inactive | inactive | inactive | inactive | inactive | inactive | –
40 | COC(=O)CC=C[C@@H](C)[C@@H](C=NO[C@H](C)c1cn([C@@H]2COC[C@@H]2O)nn1)N[S+](=O)([O-])c1ccc(C)cc1 | inactive | inactive | inactive | inactive | inactive | inactive | –
41 | Cc1cc(C)c2c(c1)CO[C@H]([C@H](O)CO)[C@H]2C=Cc1ccccc1 | inactive | inactive | inactive | inactive | inactive | inactive | –
42 | CCN1C(=O)NC(c2cccs2)C(C(=O)OC)=C1C (configuration not stated) | inactive | inactive | inactive | inactive | inactive | inactive | –
43 | COc1cccc(O[C@H]2C=C[C@@H](c3ccccc3)O[C@H]2CO)c1 | inactive | inactive | inactive | inactive | inactive | inactive | –
44 | COc1ccc(-c2nc(-c3ccccc3)c(NC(C)(C)C)o2)cc1 | 1.69 µM (active) and inactive | 1.69 µM (active) and inactive | 1.51 µM (active) and inactive | 2.13 µM (active) and inactive | inactive | inactive | –
45 | CCOC(=O)CN1C(=O)NC(CCc2ccccc2)C(C(C)=O)=C1C (configuration not stated) | inactive | inactive | inactive | inactive | inactive | inactive | –
46 | CC=COC(=O)N[C@@H](c1ccccc1)[C@]1(C(=O)OC)CCCC1=O | inactive | inactive | inactive | inactive | inactive | inactive | –
47 | CCN1C(=O)[C@H]2[C@H]3C(=CC[C@@H]2C1=O)C1(OCCCO1)[C@@H]1O[C@H]1[C@H]3O | inactive | inactive | inactive | inactive | inactive | inactive | –
48 | C=CC[C@@H]1C=C[C@@H](OC(=O)OCC)[C@@H](COC(=O)OCC)O1 | inactive | inactive | inactive | inactive | inactive | inactive | –
49 | CCCCCCCc1cc2ccccc2c2c(C(=O)OCC)c(C(=O)OCC)c(C(=O)OCC)n12 | inactive | inactive | inactive | inactive | inactive | inactive | –
50 | O=C1CCCC=C1C(O)CCOCc1ccccc1 (configuration not stated) | inactive | inactive | inactive | inactive | inactive | inactive | –
51 | COC(=O)C1(C)C=C(Nc2ccc(OC)cc2)C(=O)N1c1ccc(OC)cc1 (configuration not stated) | inactive | inactive | inactive | inactive | inactive | inactive | –
52 | C=C(CCN1C=C(C(C)=O)C(c2ccccc2)NC1=O)c1ccccc1 (configuration not stated) | inactive | inactive | inactive | inactive | inactive | inactive | –
